In PubChem BioAssay (EPA / NIEHS) one finds outcome and AC50 data, which are given here for four molecules.

Broadly, the AC50 is the concentration giving half of the maximal activity seen.

Experiment [1] is described as follows: ATG_ISRE_CIS: Attagene CIS-FACTORIAL HepG2 Assay for human Interferon Regulatory Factor 1 (IRF1) binding to an Interferon-Stimulated Response Element (ISRE) (AID 2282948). Particulars: HepG2 ISRE cis-reporter (Attagene), mRNA transcription readout; actives raise or lower the signal. In short, it runs like this:
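Transiently transfected HepG2 cells carrying cis-element reporter units, dosed 24 hours. Reporter mRNA quantified by RT-PCR, fluorescent primer extension, HpaI digestion and capillary electrophoresis. Bidirectional fitting relative to DMSO.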

A short description of experiment [2]: ATG_M_32_CIS: Attagene CIS-FACTORIAL HepG2 Assay for M32 Transcription Factor (Internal Marker) (AID 2282949).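 Also: background control marker of the multiplexed CIS panel rather than a real target.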 Particulars: HepG2 Attagene cis-factorial M32 reporter, mRNA; actives raise or lower the signal. In short, it runs like this: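 HepG2 cells transiently transfected with multiplexed cis-regulated reporter units, dosed 24 h. Reporter mRNA quantified by RT-PCR, 6-FAM labelling, HpaI digestion and capillary electrophoresis; bidirectional fit vs DMSO.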

Experiment [3] is described as follows: ATG_M_06_CIS: Attagene CIS-FACTORIAL HepG2 Assay for M06 Transcription Factor (Internal Marker) (AID 2282950). Particulars: HepG2 Attagene CIS-FACTORIAL M06 internal marker reporter; actives raise or lower the signal. In short, it runs like this: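 One of many multiplexed endpoints: HepG2 reporter mRNA after 24 h dosing, detected by RT-PCR and capillary electrophoresis fluorescence; gain or loss of signal analysed against DMSO.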

Experiment [4] has as its target Hypoxia-inducible factor 1-alpha (Homo sapiens) (UniProt Q16665). As to the kind of experiment: ATG_HIF1a_CIS: Attagene CIS-FACTORIAL HepG2 Assay for human Hypoxia Inducible Factor 1 (HIF1A) (AID 2282951). Particulars: HepG2 Attagene cis-factorial HIF1a reporter transcription; actives raise or lower the signal. In short, it runs like this: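 Measures endogenous transcription-factor activity through cis-regulated reporter mRNA in HepG2. Cells dosed 24 h; transcripts quantified by RT-PCR with 6-FAM-labelled products separated by capillary electrophoresis; DMSO serves as negative control.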

Experiment [5] has as its target Hepatocyte nuclear factor 6 (Homo sapiens) (UniProt Q9UBC0). Nature of the experiment: ATG_HNF6_CIS: Attagene CIS-FACTORIAL HepG2 Assay for human Hepatocyte Nuclear Factor 6 (HNF6) (AID 2282952). The conditions noted are these: HepG2 Attagene cis-factorial HNF6 reporter transcription; actives raise or lower the signal. In short, it runs like this:
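HepG2, transient MRTU transfection (cis promoters); 24 h chemical exposure; total RNA → oligo(dT) RT → PCR → 6-FAM labelling → HpaI cut → CE; bidirectional fit vs DMSO.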

Experiment [6] addresses Heat shock factor protein 1 (Homo sapiens) (UniProt Q00613). As to the kind of experiment: ATG_HSE_CIS: Attagene CIS-FACTORIAL HepG2 Assay for human Heat Shock Transcription Factor 1 (HSE) (AID 2282953). The conditions noted are these: HepG2 HSE cis-reporter, Attagene RNA transcription; actives raise or lower the signal. In short, it runs like this: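 Using HepG2 with transfected cis-driven reporter constructs, compound effects on endogenous factor activity are scored as reporter mRNA change at 24 h. Detection: RT-PCR, HpaI digestion, capillary electrophoresis; bidirectional fitting to DMSO.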

A short description of experiment [7]: ATG_MRE_CIS: Attagene CIS-FACTORIAL HepG2 Assay for human Metal Responsive Element (MRE) (AID 2282954). Particulars: HepG2 MRE cis-reporter transcription, Attagene multiplex; actives raise or lower the signal. In short, it runs like this: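 HepG2 cells transiently transfected with cis-element-driven reporter units; mRNA measured 24 h after dosing. Reporter transcripts quantified by RT-PCR, FAM labelling, HpaI digestion and capillary electrophoresis; bidirectional fit versus DMSO.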

The nature of experiment [8]: ATG_PBREM_CIS: Attagene CIS-FACTORIAL HepG2 Assay for human Phenobarbital-responsive Enhancer Module (PBREM) (AID 2282955). Particulars: HepG2 PBREM cis-reporter, Attagene multiplexed transcription; actives raise or lower the signal. In short, it runs like this: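 Fluorescence of labelled reporter cDNA fragments, resolved by capillary electrophoresis, gives mRNA induction in transfected HepG2 cells treated for 24 h; DMSO serves as negative control and baseline.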

Experiment [9] deals with Paired box protein Pax-6 (Homo sapiens) (UniProt P26367). As to the kind of experiment: ATG_Pax6_CIS: Attagene CIS-FACTORIAL HepG2 Assay for human Paired Box 6 (PAX6) (AID 2282956). Particulars: HepG2 CIS-FACTORIAL PAX6 reporter transcription, RNA readout; actives raise or lower the signal. In short, it runs like this: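 HepG2 cells transiently transfected with cis-promoter-driven multiplexed reporter units sensing endogenous transcription factor activity; 24 h chemical exposure. Reporter mRNA quantified by RT-PCR, 6-FAM labelling, HpaI digestion and capillary electrophoresis; bidirectional fit versus DMSO baseline.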

The nature of experiment [10]: ATG_PXRE_CIS: Attagene CIS-FACTORIAL HepG2 Assay for human Pregnane X Receptor Element (PXRE) (AID 2282957). The conditions noted are these: HepG2 Attagene CIS-FACTORIAL PXRE reporter, mRNA; actives raise or lower the signal. In short, it runs like this: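 Transfect HepG2 with MRTUs (cis promoter elements); dose chemical, incubate 24 h; isolate RNA, RT with oligo(dT), PCR, 6-FAM label, HpaI cut, CE. Gain/loss fit vs DMSO.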

The nature of experiment [11]: ATG_PPRE_CIS: Attagene CIS-FACTORIAL HepG2 Assay for human Peroxisome Proliferator-activated Response Element (PPRE) (AID 2282958). The conditions noted are these: HepG2 PPRE cis-element reporter, Attagene transcription factor profiling; actives raise or lower the signal. In short, it runs like this: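 Cells are first transfected transiently with the multiplexed reporter library, then dosed for 24 h. Total RNA is reverse-transcribed, amplified, fluorescently end-labeled and HpaI-cut before capillary electrophoresis; activity is fitted bidirectionally against DMSO controls.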

Experiment [12] is described as follows: ATG_RORE_CIS: Attagene CIS-FACTORIAL HepG2 Assay for human RAR-related Orphan Receptor Element (RORE) (AID 2282959). The conditions noted are these: HepG2 Attagene cis-factorial RORE reporter, mRNA; actives raise or lower the signal. In short, it runs like this: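 Cells were HepG2 carrying transfected cis-regulated reporter constructs, dosed for 24 hours. Total RNA was reverse-transcribed and reporter cDNA amplified, fluorescently labeled and sized by capillary electrophoresis. Activity was fitted bidirectionally relative to DMSO.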

Experiment [13] is described as follows: ATG_Sox_CIS: Attagene CIS-FACTORIAL HepG2 Assay for human SRY-box transcription factor (SOX) (AID 2282960). The conditions noted are these: HepG2 Attagene cis-factorial SOX reporter, mRNA; actives raise or lower the signal. In short, it runs like this:
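Transient MRTU transfection of HepG2; 24 h compound incubation; TriZol RNA, oligo(dT) RT, PCR, 6-FAM primer extension, HpaI cut, CE. Bidirectional fit, DMSO = baseline.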

Experiment [14] has as its target Transcription factor Sp1 (Homo sapiens) (UniProt P08047). Nature of the experiment: ATG_Sp1_CIS: Attagene CIS-FACTORIAL HepG2 Assay for human Specificity Protein 1 (Sp1) (AID 2282961). The conditions noted are these: HepG2 Sp1 cis-reporter transcription, actives raise or lower the signal. In short, it runs like this: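 Endogenous Sp1 activity was gauged in human liver HepG2 cells bearing transfected reporter units under a cis-regulating promoter. After 24 h dosing, reporter mRNA was quantified by RT-PCR with capillary electrophoresis, and activity fitted bidirectionally versus DMSO.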

Experiment [15] can be described thus: ATG_SREBP_CIS: Attagene CIS-FACTORIAL HepG2 Assay for human Sterol Regulatory Element Binding (SREBP) (AID 2282962). Particulars: HepG2 Attagene cis-factorial SREBP reporter, mRNA; actives raise or lower the signal. In short, it runs like this:
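HepG2 cells transiently transfected with multiplexed cis-promoter reporter units sensing endogenous transcription factors; reporter mRNA measured 24 h after dosing by RT-PCR, 6-FAM labeling, HpaI digestion and capillary electrophoresis. Bidirectional fit versus DMSO.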

Experiment [16] has as its target Signal transducer and activator of transcription 3 (Homo sapiens) (UniProt P40763). As to the kind of experiment: ATG_STAT3_CIS: Attagene CIS-FACTORIAL HepG2 Assay for human Signal Transducer and Activator of Transcription 3 (STAT3) (AID 2282963). Particulars: HepG2, Attagene cis-factorial STAT3 reporter transcription; actives raise or lower the signal. In short, it runs like this:
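HepG2 cells transiently transfected with multiple cis-element-driven reporter units report endogenous transcription factor activity. After 24 h compound exposure, reporter mRNA is measured by RT-PCR, 6-FAM labelling, HpaI digestion and capillary electrophoresis. Fitted bidirectionally versus DMSO.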

Experiment [17] in a line: ATG_TA_CIS: Attagene CIS-FACTORIAL HepG2 Assay for human TA Basal Promoter (AID 2282964). The conditions noted are these: HepG2 Attagene CIS-factorial TA basal promoter reporter; actives raise or lower the signal. In short, it runs like this: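 Transient MRTU transfection of HepG2 preceded 24 h compound exposure. Reporter mRNA levels were then read by RT-PCR with capillary electrophoresis, and this background-control endpoint was fitted bidirectionally to DMSO.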

A short description of experiment [18]: ATG_TCF_b_cat_CIS: Attagene CIS-FACTORIAL HepG2 Assay for human T-Cell-Factor with beta-catenin (TCF/b-cat) (AID 2282965). Particulars: HepG2 TCF/beta-catenin cis-reporter transcription, actives raise or lower the signal. In short, it runs like this:
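HepG2 cells transiently transfected with cis-promoter-driven multiplexed reporter units; reporter mRNA measured 24 h after dosing by RT-PCR, FAM labelling, HpaI digestion and capillary electrophoresis. Bidirectional fitting relative to DMSO baseline.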

The nature of experiment [19]: ATG_TAL_CIS: Attagene CIS-FACTORIAL HepG2 Assay for human TAL Basal Promoter (AID 2282966).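 Also: background control endpoint measuring basal TAL promoter reporter mRNA not a specific factor.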 Particulars: HepG2 Attagene cis-factorial TAL promoter reporter; actives raise or lower the signal. In short, it runs like this:
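Fluorescence of labelled reporter cDNA fragments, resolved by capillary electrophoresis, gave the readout. Human HepG2 liver cells carried transiently transfected cis-element reporter units and were treated for 24 hours; activity was fitted bidirectionally against DMSO.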

Experiment [20] is described as follows: ATG_GRE_CIS: Attagene CIS-FACTORIAL HepG2 Assay for human Glucocorticoid Response Elements (GRE) (AID 2282947). The conditions noted are these: HepG2 GRE cis-reporter, Attagene multiplex mRNA; actives raise or lower the signal. In short, it runs like this:
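Transiently transfected HepG2 cells carrying GRE cis-reporter units (endogenous TF activity) dosed 24 h; reporter mRNA quantified by RT-PCR, 6-FAM labelling, HpaI digestion and capillary electrophoresis. Bidirectional fit versus DMSO baseline.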

SMILES strings stand for the structures. Activity calls are given as the source filed them. The calls were made as follows: active = hit-call score of the fitted dose curve at least 0.9, where 1 is the maximum; inactive = score below 0.9.

Chain of Signal transducer and activator of transcription 3 (Homo sapiens) (P40763 whole entry, looked up): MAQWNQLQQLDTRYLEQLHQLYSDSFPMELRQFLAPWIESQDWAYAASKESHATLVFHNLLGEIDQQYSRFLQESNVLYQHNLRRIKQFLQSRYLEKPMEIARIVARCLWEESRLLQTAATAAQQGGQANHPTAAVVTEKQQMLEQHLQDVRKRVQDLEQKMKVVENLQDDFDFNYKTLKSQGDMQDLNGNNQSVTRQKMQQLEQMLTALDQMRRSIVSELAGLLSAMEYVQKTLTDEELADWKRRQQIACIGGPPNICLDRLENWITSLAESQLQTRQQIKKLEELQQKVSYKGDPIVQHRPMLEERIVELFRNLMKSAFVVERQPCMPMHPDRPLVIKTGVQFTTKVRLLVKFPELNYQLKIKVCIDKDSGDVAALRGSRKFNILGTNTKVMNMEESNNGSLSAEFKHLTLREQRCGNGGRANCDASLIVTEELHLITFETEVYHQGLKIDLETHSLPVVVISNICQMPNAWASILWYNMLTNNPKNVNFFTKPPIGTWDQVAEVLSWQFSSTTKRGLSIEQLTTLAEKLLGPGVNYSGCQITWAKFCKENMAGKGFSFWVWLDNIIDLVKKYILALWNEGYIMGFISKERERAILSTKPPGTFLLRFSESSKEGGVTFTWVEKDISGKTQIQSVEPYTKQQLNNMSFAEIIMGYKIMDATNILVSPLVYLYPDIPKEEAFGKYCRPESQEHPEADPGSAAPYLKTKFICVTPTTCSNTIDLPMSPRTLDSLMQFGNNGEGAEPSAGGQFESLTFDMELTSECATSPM
Chain of Paired box protein Pax-6 (Homo sapiens) (P26367 whole entry, looked up): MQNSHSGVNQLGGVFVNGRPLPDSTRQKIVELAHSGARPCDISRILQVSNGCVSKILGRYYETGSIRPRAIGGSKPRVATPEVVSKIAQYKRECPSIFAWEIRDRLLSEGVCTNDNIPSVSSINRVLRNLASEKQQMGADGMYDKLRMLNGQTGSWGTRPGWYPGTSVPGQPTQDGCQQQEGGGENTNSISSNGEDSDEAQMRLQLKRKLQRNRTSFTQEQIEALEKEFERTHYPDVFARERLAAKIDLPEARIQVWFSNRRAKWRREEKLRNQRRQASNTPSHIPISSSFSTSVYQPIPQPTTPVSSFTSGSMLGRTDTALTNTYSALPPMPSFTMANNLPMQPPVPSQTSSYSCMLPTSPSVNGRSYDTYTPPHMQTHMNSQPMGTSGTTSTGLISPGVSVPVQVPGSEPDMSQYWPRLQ
Chain of Hepatocyte nuclear factor 6 (Homo sapiens) (Q9UBC0 whole entry, looked up): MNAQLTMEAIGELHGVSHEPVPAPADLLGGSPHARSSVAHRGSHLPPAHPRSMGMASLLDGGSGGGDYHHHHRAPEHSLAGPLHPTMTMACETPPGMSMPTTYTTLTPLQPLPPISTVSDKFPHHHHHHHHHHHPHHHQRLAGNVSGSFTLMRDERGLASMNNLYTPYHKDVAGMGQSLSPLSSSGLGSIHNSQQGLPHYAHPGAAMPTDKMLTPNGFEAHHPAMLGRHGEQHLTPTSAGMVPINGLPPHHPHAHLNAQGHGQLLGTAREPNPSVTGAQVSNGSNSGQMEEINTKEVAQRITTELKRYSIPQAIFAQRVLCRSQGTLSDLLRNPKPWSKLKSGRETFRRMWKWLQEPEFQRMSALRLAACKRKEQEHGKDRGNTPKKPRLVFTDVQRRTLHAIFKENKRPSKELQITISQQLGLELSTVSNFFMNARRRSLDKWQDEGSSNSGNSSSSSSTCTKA
Chain of Hypoxia-inducible factor 1-alpha (Homo sapiens) (Q16665 whole entry, looked up): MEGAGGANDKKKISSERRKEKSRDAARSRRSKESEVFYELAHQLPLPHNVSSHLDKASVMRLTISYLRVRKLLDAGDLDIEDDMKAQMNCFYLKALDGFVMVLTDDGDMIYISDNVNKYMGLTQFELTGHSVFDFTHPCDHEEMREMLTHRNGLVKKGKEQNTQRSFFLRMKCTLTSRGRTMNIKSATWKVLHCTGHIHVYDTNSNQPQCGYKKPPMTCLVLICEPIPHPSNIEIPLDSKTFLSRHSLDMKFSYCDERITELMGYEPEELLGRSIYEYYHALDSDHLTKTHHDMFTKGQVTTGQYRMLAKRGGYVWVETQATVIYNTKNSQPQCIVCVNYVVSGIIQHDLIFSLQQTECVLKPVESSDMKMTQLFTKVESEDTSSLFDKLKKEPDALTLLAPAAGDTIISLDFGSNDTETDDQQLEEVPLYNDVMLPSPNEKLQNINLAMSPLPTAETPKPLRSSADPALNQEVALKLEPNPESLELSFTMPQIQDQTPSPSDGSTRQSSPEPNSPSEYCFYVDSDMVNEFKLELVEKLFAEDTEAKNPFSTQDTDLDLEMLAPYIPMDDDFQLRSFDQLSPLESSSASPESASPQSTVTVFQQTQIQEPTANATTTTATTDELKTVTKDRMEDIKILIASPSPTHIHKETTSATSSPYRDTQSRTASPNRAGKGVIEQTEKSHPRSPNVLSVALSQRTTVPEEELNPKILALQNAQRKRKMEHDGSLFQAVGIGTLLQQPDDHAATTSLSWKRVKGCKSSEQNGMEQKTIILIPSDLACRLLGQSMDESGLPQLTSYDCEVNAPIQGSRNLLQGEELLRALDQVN
Chain of Heat shock factor protein 1 (Homo sapiens) (Q00613 whole entry, looked up): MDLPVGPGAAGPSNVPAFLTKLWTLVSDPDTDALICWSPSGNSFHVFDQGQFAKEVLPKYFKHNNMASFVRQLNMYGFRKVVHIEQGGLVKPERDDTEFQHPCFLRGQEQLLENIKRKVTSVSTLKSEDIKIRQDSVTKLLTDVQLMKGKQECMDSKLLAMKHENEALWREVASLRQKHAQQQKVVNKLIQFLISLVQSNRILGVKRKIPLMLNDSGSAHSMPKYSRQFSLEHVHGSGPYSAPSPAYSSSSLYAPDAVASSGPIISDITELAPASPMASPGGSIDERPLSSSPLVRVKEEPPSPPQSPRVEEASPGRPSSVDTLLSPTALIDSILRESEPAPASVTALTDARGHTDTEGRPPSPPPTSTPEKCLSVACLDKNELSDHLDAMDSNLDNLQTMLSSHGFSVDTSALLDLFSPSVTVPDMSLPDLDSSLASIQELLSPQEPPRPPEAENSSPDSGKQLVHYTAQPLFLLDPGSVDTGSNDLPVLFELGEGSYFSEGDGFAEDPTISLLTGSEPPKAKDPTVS
Chain of Transcription factor Sp1 (Homo sapiens) (P08047 whole entry, looked up): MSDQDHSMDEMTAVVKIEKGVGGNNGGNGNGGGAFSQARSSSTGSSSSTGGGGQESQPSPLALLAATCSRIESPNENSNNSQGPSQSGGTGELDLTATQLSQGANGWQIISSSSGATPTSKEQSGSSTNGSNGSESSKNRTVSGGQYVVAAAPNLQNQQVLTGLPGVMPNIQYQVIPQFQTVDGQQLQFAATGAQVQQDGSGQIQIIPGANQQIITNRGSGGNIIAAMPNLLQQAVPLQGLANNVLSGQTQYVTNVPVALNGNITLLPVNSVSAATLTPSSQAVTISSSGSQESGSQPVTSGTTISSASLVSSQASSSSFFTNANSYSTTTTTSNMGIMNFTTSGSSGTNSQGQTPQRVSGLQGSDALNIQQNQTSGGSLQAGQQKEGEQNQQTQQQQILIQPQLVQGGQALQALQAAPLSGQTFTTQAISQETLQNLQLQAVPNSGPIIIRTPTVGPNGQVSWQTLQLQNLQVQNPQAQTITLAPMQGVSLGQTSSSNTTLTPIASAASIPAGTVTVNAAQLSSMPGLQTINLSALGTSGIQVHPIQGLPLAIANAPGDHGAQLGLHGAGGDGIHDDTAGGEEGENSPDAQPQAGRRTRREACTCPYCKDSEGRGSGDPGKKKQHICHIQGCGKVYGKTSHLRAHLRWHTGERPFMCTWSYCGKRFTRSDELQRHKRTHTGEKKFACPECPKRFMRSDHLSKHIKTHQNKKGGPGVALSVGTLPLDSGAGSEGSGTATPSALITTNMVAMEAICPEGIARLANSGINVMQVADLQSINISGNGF

`O=C(O)C1(C(=O)Nc2ccc(Cl)cc2Cl)CC1`: the result in experiment [1], in experiment [2], in experiment [3], in experiment [4], in experiment [5] and in [6] was inactive. In addition, the call in [7], in experiment [8], in [9], in experiment [12], in experiment [13] and in experiment [14] was inactive. Also, the outcome in [15], in experiment [16], in experiment [17], in experiment [18] and in experiment [19] was inactive. Further, the AC50 in experiment [10] is 69.7 µM (active); in experiment [11], 13.7 µM (active).
As to `CCN(Cc1c(F)cccc1Cl)c1c([N+](=O)[O-])cc(C(F)(F)F)cc1[N+](=O)[O-]`, the result in experiment [1], in experiment [2], in experiment [3], in experiment [4], in experiment [5] and in experiment [6] was inactive. Moreover, the call in experiment [7], in experiment [11], in experiment [12], in experiment [13], in experiment [14] and in experiment [16] was inactive. The outcome in [17], in experiment [18] and in [19] was inactive. For the same molecule, the AC50 in experiment [8] is 7.72 µM (active); in [9], 7.64 µM (active); in experiment [10], 1.26 µM (active).
Take `CCCOC(=O)c1ccc(C(=O)OCCC)nc1`: the outcome in experiment [20], in experiment [1], in experiment [2], in experiment [3], in experiment [4] and in experiment [5] was inactive. In addition, the call in experiment [6], in experiment [7], in experiment [8], in [9], in experiment [10] and in experiment [13] was inactive. The outcome in experiment [14], in experiment [15], in experiment [16], in [17], in experiment [18] and in [19] was inactive. Moreover, the AC50 in experiment [11] was 23.1 µM (active).
For the molecule `COc1c(Cl)ccc(Cl)c1C(=O)O`, the molecule was called inactive in experiment [1], in experiment [2], in experiment [3], in experiment [4], in experiment [5] and in experiment [6]. In addition, the molecule was called inactive in experiment [7], in experiment [8], in [9], in [10], in experiment [11] and in [12]. Also, the molecule was called inactive in experiment [13], in experiment [14], in experiment [16], in experiment [17], in experiment [18] and in experiment [19].
